The nature of assay [1]: qHTS assay to identify small molecule antagonists of the estrogen related receptor (ERR) signaling pathway from Tox21 library - cell viability counter screen (AID 1224834). Note: nearly all actives have a fitted effect of over 30% in size. Note: potency is the fitted concentration of half-maximal effect. In outline: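 ERR cells, 2,000/well; 6 h settle at 37 C/5% CO2; pin-tool compound transfer in DMSO; 17.5 h at 37 C; CellTiter-Fluor, 30 min; fluorescence intensity.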
(In general: In qHTS, concentration-response curves come from the screen itself.)

In assay [2] the target is Luciferin 4-monooxygenase (Photinus pyralis) (UniProt P08659). Description: qHTS assay to identify small molecule inhibitors of firefly luciferase (AID 1224835). Note: nearly all actives have a fitted effect of over 25% in size. Note: potency is the fitted concentration of half-maximal effect. In outline:
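Inhibition of purified Photinus luciferase is measured by luminescence. Substrate levels (D-luciferin, ATP) sit at their KM values. Each compound is tested in a concentration series.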

The nature of assay [3]: qHTS assay to identify small molecule agonists of the constitutive androstane receptor (CAR) signaling pathway - cell viability counter screen (AID 1224836). Note: nearly all actives have a fitted effect of over 45% in size. Note: potency is the fitted concentration of half-maximal effect. In outline:
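Viability read-out: CellTiter-Fluor fluorescence after 23 h compound exposure at 37 C/5% CO2 in double-stable HepG2-CYP2B6-hCAR cells, with PK11195 present at 0.75 uM final; compounds tested in 15-point titration.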

Assay [4] in a line: qHTS assay to identify small molecule antagonists of the constitutive androstane receptor (CAR) signaling pathway - cell viability counter screen (AID 1224837). Note: nearly all actives have a fitted effect of over 45% in size. Note: potency is the fitted concentration of half-maximal effect. The gist of the method:
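Viability was measured with CellTiter-Fluor in a HepG2 line carrying stably transfected hCAR and a CYP2B6-2.2kb construct. Cells were exposed for 23 hr at 37 C to 15 compound concentrations with 50 nM CITCO as agonist.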

Assay [5] in a line: qHTS assay to identify small molecule antagonists of the estrogen related receptor signaling pathway with the pleiotropic PPARgamma coactivator (PGC) from Tox21 10K library - cell viability counter screen (AID 1224840; active = well fitted cell-killing curve with a large enough effect in the repeat runs, not every such curve was filed as active; note: nearly all actives have a fitted effect of over 40% in size). The gist of the method: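 Multiplexed viability counter screen in the PGC/ERR cell line: cells treated with DMSO-dissolved compounds for 17.5 hours at 37 C, then viability measured as CellTiter-Fluor fluorescence.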

Assay [6] can be described thus: qHTS assay to identify small molecule antagonists of the estrogen related receptor signaling pathway with the pleiotropic PPARgamma coactivator (PGC) from Tox21 10K library (AID 1224841; call rule not given here; note: series mostly up to about 92 µM; actives are mostly falling curves and most rising ones were filed inactive; nearly all actives have a fitted effect of over 50% in size). In outline:
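Steps: plate 2,000 PGC/ERR cells per well; incubate 6 h at 37 C with 5% CO2; transfer compounds from DMSO stocks by pin tool; incubate 18 h at 37 C; add One-Glo; measure luminescence 30 min later.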

Assay [7] is described as follows: qHTS assay to identify small molecule agonists of the estrogen related receptor signaling pathway with the pleiotropic PPARgamma coactivator (PGC) from Tox21 10K library (AID 1224842). Note: nearly all actives have a fitted effect of over 15% in size. The gist of the method: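 Luminescence from One-Glo (30 min, room temperature) measured after PGC/ERR cells had 18 h at 37 C with pinned compound (23 nL in DMSO). Cells had been seeded at 2,000 per well and pre-incubated 6 h.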

Assay [8] addresses Nuclear receptor subfamily 1 group I member 3 (Homo sapiens) (UniProt Q14994). Description: qHTS assay to identify small molecule antagonists of the constitutive androstane receptor (CAR) signaling pathway (AID 1224838).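 Note: HepG2 cells stably expressing hCAR with CYP2B6 luciferase reporter stimulated by CITCO; nearly all actives have a fitted effect of over 40% in size.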 In outline:
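Antagonist mode used CITCO at a final 50 nM to activate CAR in human hepatoma HepG2 cells carrying stable hCAR and a 2.2 kb CYP2B6 promoter-luciferase construct. Compounds were tested at 15 concentrations over 24 h, with luminescence as the end point.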

Assay [9] has the same target. Briefly: qHTS assay to identify small molecule agonists of the constitutive androstane receptor (CAR) signaling pathway (AID 1224839). Note: nearly all actives have a fitted effect of over 15% in size. Note: potency is the fitted concentration of half-maximal effect. In outline: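 Luminescence read-out (ONE-Glo, 30 min, room temperature) from double-stable HepG2-CYP2B6-hCAR cells exposed 24 h to 15-point compound series in presence of 0.75 uM PK11195 final.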

For 29 compounds, Potency results are on record in PubChem BioAssay (Tox21).

Inconclusive results are not listed. The source made the active and inactive calls. Unless noted, calls come from the whole dose curve; as a rule, active = well fitted curve in the direction sought with a large enough effect in the repeat runs; inconclusive = weak or mixed curves; inactive = no such curve, though single readings can be large; an effect the other way counts as inactive or inconclusive.

Chain of Nuclear receptor subfamily 1 group I member 3 (Homo sapiens) (Q14994 whole entry, looked up): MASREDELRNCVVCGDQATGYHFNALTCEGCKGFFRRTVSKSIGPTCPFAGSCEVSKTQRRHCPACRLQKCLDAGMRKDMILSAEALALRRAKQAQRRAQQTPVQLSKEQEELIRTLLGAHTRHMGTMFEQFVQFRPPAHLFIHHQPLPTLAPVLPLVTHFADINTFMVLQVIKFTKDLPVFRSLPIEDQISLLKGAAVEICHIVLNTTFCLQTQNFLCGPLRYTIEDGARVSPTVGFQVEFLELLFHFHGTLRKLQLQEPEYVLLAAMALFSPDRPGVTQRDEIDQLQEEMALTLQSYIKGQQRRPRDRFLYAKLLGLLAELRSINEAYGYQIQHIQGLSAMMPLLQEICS
Chain of Luciferin 4-monooxygenase (Photinus pyralis) (P08659 whole entry, looked up): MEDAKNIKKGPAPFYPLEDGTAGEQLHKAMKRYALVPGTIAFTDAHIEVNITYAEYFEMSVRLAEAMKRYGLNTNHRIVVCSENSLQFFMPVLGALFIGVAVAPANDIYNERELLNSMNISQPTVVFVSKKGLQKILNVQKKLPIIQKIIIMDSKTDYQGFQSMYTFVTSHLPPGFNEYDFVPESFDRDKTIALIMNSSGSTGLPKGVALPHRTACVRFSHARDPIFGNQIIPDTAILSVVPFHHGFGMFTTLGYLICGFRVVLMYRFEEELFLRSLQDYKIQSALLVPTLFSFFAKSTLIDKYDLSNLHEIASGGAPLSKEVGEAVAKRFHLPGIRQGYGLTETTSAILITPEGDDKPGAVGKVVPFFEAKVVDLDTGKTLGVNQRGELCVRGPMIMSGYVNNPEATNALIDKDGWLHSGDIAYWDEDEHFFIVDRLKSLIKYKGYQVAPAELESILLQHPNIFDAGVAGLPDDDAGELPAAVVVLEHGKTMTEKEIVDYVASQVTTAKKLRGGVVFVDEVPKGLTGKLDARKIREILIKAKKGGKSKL

`O=c1[nH]c2ccc(Cl)cc2o1`: the Potency result in assay [1], in [2], in assay [3], in assay [4], in [5] and in assay [6] was “inactive” throughout. Moreover, the Potency entry in [7] is “inactive”.
As to `CC1CC(OC(=O)C(O)c2ccccc2)CC(C)(C)N1C` (configuration not stated), the Potency entry in assay [1], in [2], in assay [3], in assay [4], in assay [6] and in [7] was “inactive” each time.
Take `CCn1cc(C(=O)O)c(=O)c2cc(F)c(N3CCNCC3)cc21`: the Potency result in assay [1], in [2], in assay [3], in assay [4] and in [5] was “inactive” in each case.
For `C=C1CCC2CC1C2(C)C` (configuration not stated), the Potency result in [1], in assay [2], in [3], in assay [4] and in [5] was “inactive” in each case.
For `NNC(=O)CP(=O)(c1ccccc1)c1ccccc1`, the Potency entry in assay [1], in assay [2], in [3], in [4] and in [5] was “inactive” in each case.
For the compound `CCOC(C)=O`, the Potency result in [1], in [2], in [3], in assay [8], in [9] and in assay [5] was “inactive” in each case.
On to `CO[C@]1(NC(=O)CSC(F)F)C(=O)N2C(C(=O)O)=C(CSc3nnnn3CCO)CO[C@H]21`, for which the Potency entry in assay [1], in assay [2], in [3], in assay [4] and in assay [5] was “inactive” throughout.
With `Cc1cc(C)c(N)cc1C`, the Potency entry in [1], in assay [2], in assay [3], in [8], in assay [9] and in assay [5] was “inactive” throughout.
Turning to `CCC(OCCCOC)OC(C)=O` (configuration not stated), the Potency entry in assay [1], in assay [2], in assay [3], in assay [4] and in assay [5] was “inactive” each time.
As to `CCOc1ccccc1O[C@H](c1ccccc1)[C@H]1CNCCO1`, the Potency result in [1], in assay [2], in [3], in assay [4] and in assay [5] was “inactive” each time.
With `O=C1NC(=O)c2cc([N+](=O)[O-])ccc21`, the Potency entry in assay [1], in assay [2], in [3], in assay [4] and in assay [5] was “inactive” in each case.
As to `Clc1cc(Cl)nc(Cl)n1`, the Potency entry in assay [1], in assay [2], in assay [3], in assay [8], in [9] and in assay [5] was “inactive” in each case.
Take `C[C@@H]1CN(CCCn2c3ccccc3c3ccccc32)C[C@H](C)N1`: the Potency in assay [1] was 29.8 µM (active); in assay [3], 29.8 µM (active); in assay [4], 26.6 µM (active); in assay [9], 2.11 µM (active). Also, the Potency entry in assay [2] and in [7] was “inactive” throughout.
As for `CCC(C)COC(=O)CC(C)C` (configuration not stated), the Potency result in [1], in assay [2], in [3], in [8], in assay [9] and in assay [5] was “inactive” in each case.
For the compound `CCC1(CO)COCOC1`, the Potency entry in assay [1], in assay [2], in assay [3], in assay [4], in assay [5] and in [6] was “inactive” throughout. Further, in [7], the Potency result was “inactive”.
On to `CCCCCCCC/C=C\CCCCCCCCO`, for which the Potency entry in assay [1], in assay [2], in assay [3], in assay [4], in assay [6] and in assay [7] was “inactive” throughout.
Turning to `O[C@@H]1CO[C@H]2[C@@H]1OC[C@@H]2O`, the Potency entry in [1], in assay [2], in assay [3], in assay [4] and in assay [5] was “inactive” each time.
Regarding `CC1(C)O[C@@H]2C[C@H]3[C@@H]4C[C@H](F)C5=CC(=O)C=C[C@]5(C)[C@H]4[C@@H](O)C[C@]3(C)[C@]2(C(=O)CO)O1`, the Potency entry in [1], in [2], in assay [3], in assay [8], in assay [9] and in assay [5] was “inactive” throughout.
Turning to `O=C(O)CCC(=O)C(=O)O`, the Potency result in [1], in assay [2], in [3], in [4] and in assay [5] was “inactive” in each case.
Regarding `CC=C(Cl)Cl`, the Potency result in [1], in assay [2], in assay [3], in [8], in assay [9] and in assay [5] was “inactive” in each case.
Regarding `CCOC(=O)/C=C/C(=O)OCC`, the Potency entry in [1], in [2], in assay [3], in assay [4], in [5] and in assay [6] was “inactive” each time. In addition, in [7], the Potency entry is “inactive”.
As for `C=Cc1ccc(S(=O)(=O)O)cc1`, the Potency entry in assay [1], in assay [3], in [4], in assay [6] and in assay [7] was “inactive” in each case. In addition, the Potency in assay [2] is 20 µM (active).
Regarding `CCC(C)COC(C)=O` (configuration not stated), the Potency result in assay [1], in assay [2], in assay [3], in [4], in assay [6] and in [7] was “inactive” throughout.
Consider `CCCCCCCCCCC(=O)O`, for which the Potency result in [1], in [3], in assay [4] and in assay [5] was “inactive” in each case. Besides, the Potency in assay [2] was 57.1 µM (active).
On to `Cc1ccccc1S`, for which the Potency entry in assay [1], in assay [2], in [3] and in assay [8] was “inactive” in each case.
`COC(=O)CS`: the Potency entry in assay [1], in assay [2], in assay [3], in [4] and in [5] was “inactive” in each case.
`O=C1NCCN1CCO`: the Potency result in assay [1], in assay [2], in assay [3], in [8] and in assay [9] was “inactive” throughout.
As for `CCOC(=O)c1ccc(C#Cc2ccc3c(c2)C(C)(C)CCS3)nc1`, the Potency entry in assay [1], in assay [2], in [3], in assay [4] and in [5] was “inactive” each time.
With `CC[N+](CC)(CCNC(=O)C(=O)NCC[N+](CC)(CC)Cc1ccccc1Cl)Cc1ccccc1Cl`, the Potency result in [1], in [2], in assay [3], in assay [4], in [6] and in assay [7] was “inactive” each time.
